According to the supplement of paper PMC10849652:
The full data set covers some 8,800 targets. This sample favours those with a hit. About 0.5% of all pairs of compound and target were hits. Values without a mark were called inactive.

Columns and labels:
Test in all cases: log2 fold change, soluble protein after heating vs DMSO (PISA); higher = thermal stabilisation; K562 lysate, 10 uM; active = over 0.2 and 3.5 SD of the protein, either way, in both replicates (recomputed)
[1] = compound: CCCS(=O)(=O)Nc1ccc(F)c(C(=O)c2c[nH]c3ncc(-c4ccc(Cl)cc4)cc23)c1F [vemurafenib]
Method in brief: (§1)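 Following dounce homogenisation of K562 pellets in PBS pH 7.4 with 1 mM MgCl2, crude extract at 1 mg/mL protein was incubated for 30 min with 10 μM compound. Aliquots were then heated for 3 min over 48°C-58°C and pooled, NP-40 was added to 0.5% at 4°C, and soluble protein was recovered as the supernatant at 21,000xg for 90 min. Channel-sum-equalised TMTpro 16plex LC-MS/MS quantified this protein. Each value, from duplicates, is a log-two fold change in thermal stability relative to solvent controls.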

[2] = compound: CCCS(=O)(=O)Nc1ccc(F)c(C(=O)c2c[nH]c3ncc(Cl)cc23)c1F
Method in brief: as §1

[3] = compound: CCN(CCCOc1ccc2c(Nc3cc(CC(=O)Nc4cccc(F)c4)[nH]n3)ncnc2c1)CCOP(=O)(O)O [barasertib]
Method in brief: as §1

[4] = compound: CC[C@@H]1C(=O)N(C)c2cnc(Nc3ccc(C(=O)NC4CCN(C)CC4)cc3OC)nc2N1C1CCCC1
Method in brief: as §1

[5] = compound: CC[C@@H]1C(=O)N(C)c2cnc(Nc3ccc(C(=O)N[C@H]4CC[C@H](N5CCN(CC6CC6)CC5)CC4)cc3OC)nc2N1C(C)C [volasertib]
Method in brief: as §1

[6] = compound: CCn1c(C(=O)N(C2CC2)C2CC2)cc2c3c(ncn3C)c(Nc3cc(C)n(C)n3)nc21
Method in brief: as §1

[7] = compound: CCn1cc(-c2ccnc3[nH]c(-c4cccc(CN(C)C)c4)cc23)c(-c2ccc(NC(=O)N(C)C)cc2)n1
Method in brief: as §1

[8] = compound: CN1CCC(CNc2ccc3ncc(-c4cccc(OC(F)(F)F)c4)n3n2)CC1
Method in brief: as §1

[9] = compound: CN1CCN(CCOc2cc(OC3CCOCC3)c3c(Nc4c(Cl)ccc5c4OCO5)ncnc3c2)CC1 [saracatinib]
Method in brief: as §1

[10] = compound: CN1CCN(c2nc(C3=C(c4c[nH]c5ccccc45)C(=O)NC3=O)c3ccccc3n2)CC1 [sotrastaurin]
Method in brief: as §1

[11] = compound: CN1CC[C@H](c2c(O)cc(O)c3c(=O)cc(-c4ccccc4Cl)oc23)[C@H](O)C1 [alvocidib]
Method in brief: as §1

[12] = compound: CN1CCc2c(c3ccccc3n2Cc2ccc(C(=O)NO)cc2)C1 [Tubastatin A]
Method in brief: as §1

[13] = compound: CNC(=O)C1=CC=CC=C1NC2=NC(=NC=C2Cl)NC3=C(C=C(C=C3)N4CCOCC4)OC
Method in brief: as §1

[14] = compound: CNC(=O)c1ccc(Nc2ncc(C(F)(F)F)c(NCc3nccnc3N(C)S(C)(=O)=O)n2)cc1 [defactinib]
Method in brief: as §1

[15] = compound: CNc1nc(-c2ccc3c(N)n[nH]c3c2)cc(N2C[C@@H](C(=O)NC3CCCCC3)CC[C@H]2C)n1
Method in brief: as §1

[16] = compound: COC(=O)N[C@@H](C)CNc1nccc(-c2cn(C(C)C)nc2-c2cc(Cl)cc(NS(C)(=O)=O)c2F)n1 [encorafenib]
Method in brief: as §1

[17] = compound: COC(=O)[C@H](CCSC)NC(=O)C1=C(C=C(C=C1)NC[C@H](CS)N)C2=CC=CC=C2
Method in brief: as §1

[18] = compound: COc1cc(Nc2ncc3c(n2)-c2ccc(Cl)cc2C(c2c(F)cccc2OC)=NC3)ccc1C(=O)O [alisertib]
Method in brief: as §1

[19] = compound: COc1cc2nc(-c3cc(F)ccc3O)nc(N[C@@H]3CNC[C@H]3C(C)(C)O)c2cc1OC
Method in brief: as §1

[20] = compound: COc1cc2ncnc(Nc3ccc(F)c(Cl)c3)c2cc1OCCCN1CCOCC1 [gefitinib]
Method in brief: as §1

Sequence of UniProt Q13155 (Q13155 whole entry, looked up): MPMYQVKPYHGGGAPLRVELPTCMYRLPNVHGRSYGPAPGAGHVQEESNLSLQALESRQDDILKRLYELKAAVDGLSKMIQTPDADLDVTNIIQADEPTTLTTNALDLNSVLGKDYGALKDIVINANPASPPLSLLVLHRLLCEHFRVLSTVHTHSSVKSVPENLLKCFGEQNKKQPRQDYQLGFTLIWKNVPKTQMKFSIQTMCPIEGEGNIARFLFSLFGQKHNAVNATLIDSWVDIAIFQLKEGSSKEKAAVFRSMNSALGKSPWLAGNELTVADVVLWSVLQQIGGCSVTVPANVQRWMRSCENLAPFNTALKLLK
Sequence of UniProt P35611 (P35611 whole entry, looked up): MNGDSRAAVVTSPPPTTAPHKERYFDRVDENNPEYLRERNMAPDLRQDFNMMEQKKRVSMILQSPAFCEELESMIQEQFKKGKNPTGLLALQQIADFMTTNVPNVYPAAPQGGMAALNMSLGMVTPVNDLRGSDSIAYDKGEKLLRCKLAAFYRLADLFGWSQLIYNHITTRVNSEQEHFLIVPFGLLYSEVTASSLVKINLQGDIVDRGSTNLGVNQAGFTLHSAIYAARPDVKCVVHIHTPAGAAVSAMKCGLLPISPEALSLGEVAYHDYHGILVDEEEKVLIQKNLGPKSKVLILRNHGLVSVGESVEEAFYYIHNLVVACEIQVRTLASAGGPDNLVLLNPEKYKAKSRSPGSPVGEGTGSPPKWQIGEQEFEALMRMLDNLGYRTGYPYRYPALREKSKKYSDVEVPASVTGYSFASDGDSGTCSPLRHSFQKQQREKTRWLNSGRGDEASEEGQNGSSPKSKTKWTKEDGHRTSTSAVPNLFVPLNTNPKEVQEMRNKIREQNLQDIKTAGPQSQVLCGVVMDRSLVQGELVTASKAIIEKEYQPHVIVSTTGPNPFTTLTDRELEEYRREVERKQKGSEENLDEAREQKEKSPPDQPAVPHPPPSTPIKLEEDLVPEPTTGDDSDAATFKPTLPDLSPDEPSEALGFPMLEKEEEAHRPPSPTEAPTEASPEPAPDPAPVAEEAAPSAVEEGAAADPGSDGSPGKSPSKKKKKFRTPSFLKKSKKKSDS
Sequence of UniProt Q9P1F3 (Q9P1F3 whole entry, looked up): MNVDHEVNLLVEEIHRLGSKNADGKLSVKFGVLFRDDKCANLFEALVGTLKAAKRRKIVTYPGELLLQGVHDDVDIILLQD
Sequence of UniProt Q9BXX3 (Q9BXX3 whole entry, looked up): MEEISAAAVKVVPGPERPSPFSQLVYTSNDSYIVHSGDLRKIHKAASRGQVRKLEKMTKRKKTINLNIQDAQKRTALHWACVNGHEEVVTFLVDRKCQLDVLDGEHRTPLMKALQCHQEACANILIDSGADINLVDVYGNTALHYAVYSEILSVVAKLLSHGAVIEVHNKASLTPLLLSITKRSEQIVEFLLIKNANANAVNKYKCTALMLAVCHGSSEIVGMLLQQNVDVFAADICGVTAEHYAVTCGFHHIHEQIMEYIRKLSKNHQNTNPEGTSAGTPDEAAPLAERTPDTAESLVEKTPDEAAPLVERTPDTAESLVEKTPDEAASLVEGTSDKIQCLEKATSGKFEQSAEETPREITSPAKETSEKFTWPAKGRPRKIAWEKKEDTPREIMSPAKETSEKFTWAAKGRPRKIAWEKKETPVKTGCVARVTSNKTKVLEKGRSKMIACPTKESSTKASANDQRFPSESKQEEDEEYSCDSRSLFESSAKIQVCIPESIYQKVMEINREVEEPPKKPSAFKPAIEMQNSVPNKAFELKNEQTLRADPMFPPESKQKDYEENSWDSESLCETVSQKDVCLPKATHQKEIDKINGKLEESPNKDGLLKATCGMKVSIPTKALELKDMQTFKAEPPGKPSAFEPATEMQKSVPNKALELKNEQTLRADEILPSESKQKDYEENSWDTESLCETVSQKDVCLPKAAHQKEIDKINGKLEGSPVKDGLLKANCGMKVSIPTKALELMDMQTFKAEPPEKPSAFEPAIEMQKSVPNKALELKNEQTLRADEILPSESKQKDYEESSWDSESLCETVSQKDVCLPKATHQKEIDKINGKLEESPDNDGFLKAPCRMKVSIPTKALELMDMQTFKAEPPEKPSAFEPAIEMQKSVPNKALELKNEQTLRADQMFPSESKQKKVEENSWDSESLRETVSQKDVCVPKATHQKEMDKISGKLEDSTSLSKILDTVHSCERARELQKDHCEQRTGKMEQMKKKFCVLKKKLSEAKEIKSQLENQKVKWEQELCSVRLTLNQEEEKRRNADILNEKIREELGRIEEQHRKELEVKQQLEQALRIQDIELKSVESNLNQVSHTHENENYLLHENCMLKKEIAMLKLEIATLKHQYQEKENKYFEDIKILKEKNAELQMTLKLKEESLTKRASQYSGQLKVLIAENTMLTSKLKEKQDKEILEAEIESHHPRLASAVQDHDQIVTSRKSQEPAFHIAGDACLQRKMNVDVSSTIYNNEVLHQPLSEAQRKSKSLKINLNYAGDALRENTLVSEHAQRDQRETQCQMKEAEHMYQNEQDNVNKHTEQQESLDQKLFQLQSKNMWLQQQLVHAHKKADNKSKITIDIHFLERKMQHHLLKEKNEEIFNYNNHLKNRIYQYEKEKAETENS
Sequence of UniProt P30838 (P30838 whole entry, looked up): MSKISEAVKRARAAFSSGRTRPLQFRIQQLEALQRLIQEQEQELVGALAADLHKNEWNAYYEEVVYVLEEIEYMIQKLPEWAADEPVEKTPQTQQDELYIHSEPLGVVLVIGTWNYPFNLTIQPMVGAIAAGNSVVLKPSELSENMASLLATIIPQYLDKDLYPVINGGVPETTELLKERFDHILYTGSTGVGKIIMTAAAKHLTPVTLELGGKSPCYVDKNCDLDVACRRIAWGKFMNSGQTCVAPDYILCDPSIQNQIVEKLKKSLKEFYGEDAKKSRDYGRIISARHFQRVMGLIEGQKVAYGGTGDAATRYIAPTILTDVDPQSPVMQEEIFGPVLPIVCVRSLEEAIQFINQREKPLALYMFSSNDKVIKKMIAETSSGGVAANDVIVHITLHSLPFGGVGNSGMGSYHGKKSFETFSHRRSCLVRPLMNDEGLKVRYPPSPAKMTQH
Sequence of UniProt P00519 (P00519 whole entry, looked up): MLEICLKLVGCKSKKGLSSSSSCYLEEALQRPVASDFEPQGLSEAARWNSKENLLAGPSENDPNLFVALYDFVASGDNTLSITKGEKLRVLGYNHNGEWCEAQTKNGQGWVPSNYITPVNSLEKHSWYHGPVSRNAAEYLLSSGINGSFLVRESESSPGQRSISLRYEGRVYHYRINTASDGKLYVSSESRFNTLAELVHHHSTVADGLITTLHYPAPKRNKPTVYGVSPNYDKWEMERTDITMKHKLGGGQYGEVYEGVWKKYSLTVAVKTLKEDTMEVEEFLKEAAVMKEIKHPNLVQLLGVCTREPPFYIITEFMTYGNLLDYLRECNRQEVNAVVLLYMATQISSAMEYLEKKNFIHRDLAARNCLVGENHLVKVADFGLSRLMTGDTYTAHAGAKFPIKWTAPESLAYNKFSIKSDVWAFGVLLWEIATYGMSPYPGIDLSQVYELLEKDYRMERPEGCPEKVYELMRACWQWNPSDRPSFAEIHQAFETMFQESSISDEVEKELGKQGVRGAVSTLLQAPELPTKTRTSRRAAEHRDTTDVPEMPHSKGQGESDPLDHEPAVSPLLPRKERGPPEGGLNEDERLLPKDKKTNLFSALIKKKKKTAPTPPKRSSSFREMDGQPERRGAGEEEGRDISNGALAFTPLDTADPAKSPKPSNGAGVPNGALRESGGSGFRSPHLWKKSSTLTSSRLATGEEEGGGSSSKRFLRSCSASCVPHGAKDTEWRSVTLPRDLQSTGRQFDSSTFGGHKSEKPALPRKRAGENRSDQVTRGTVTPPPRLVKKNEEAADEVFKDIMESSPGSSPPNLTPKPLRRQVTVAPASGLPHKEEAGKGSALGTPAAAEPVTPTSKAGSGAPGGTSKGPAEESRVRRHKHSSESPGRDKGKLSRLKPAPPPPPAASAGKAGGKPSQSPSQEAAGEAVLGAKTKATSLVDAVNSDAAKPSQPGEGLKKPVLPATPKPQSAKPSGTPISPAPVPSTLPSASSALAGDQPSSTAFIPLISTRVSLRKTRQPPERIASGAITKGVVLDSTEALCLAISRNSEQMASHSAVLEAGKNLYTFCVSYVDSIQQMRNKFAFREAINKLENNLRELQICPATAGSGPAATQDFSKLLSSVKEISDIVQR
Sequence of UniProt Q7L211 (Q7L211 whole entry, looked up): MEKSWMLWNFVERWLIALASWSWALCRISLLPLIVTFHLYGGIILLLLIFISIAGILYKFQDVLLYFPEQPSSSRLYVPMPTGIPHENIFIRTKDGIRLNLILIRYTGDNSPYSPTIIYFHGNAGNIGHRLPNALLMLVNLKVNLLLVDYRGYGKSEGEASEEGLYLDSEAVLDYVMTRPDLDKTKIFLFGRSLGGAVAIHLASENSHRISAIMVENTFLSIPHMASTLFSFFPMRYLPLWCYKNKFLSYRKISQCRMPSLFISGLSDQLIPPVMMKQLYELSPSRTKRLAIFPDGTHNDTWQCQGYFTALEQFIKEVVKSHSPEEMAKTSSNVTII
Sequence of UniProt Q9BQI0 (Q9BQI0 whole entry, looked up): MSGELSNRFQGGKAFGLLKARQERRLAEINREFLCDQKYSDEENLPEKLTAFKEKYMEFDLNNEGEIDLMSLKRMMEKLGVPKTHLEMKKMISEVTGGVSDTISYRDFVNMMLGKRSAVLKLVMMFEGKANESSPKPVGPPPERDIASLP
Sequence of UniProt P27216 (P27216 whole entry, looked up): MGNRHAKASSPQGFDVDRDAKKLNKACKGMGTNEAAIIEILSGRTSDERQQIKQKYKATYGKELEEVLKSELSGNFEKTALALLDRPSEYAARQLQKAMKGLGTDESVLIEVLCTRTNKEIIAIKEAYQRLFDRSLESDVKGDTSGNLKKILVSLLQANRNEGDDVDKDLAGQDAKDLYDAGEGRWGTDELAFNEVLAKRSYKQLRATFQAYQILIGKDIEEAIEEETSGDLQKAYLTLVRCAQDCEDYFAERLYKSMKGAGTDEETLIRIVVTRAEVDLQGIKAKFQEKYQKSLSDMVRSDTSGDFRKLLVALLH

Target | log2 fold change [1] | log2 fold change [2] | log2 fold change [3] | log2 fold change [4] | log2 fold change [5] | log2 fold change [6] | log2 fold change [7] | log2 fold change [8] | log2 fold change [9] | log2 fold change [10] | log2 fold change [11] | log2 fold change [12] | log2 fold change [13] | log2 fold change [14] | log2 fold change [15] | log2 fold change [16] | log2 fold change [17] | log2 fold change [18] | log2 fold change [19] | log2 fold change [20]
ACACA isoform 4 (UniProt Q13085) | 0.014 | 0.024 | 0.043 | -0.062 | -0.085 | 0.056 | -0.025 | -0.067 | 0.001 | 0.011 | 0.016 | -0.115 | -0.011 | -0.008 | -0.02 | 0.032 | -0.16 | 0.014 | 0 | -0.004
AIMP2 isoform 2 (UniProt Q13155) |  | -0.134 | 0.038 |  | 0.047 | -0.027 |  |  |  | 0.014 |  | -0.038 |  |  |  |  |  |  | 0.115 | 
ABL1 isoform 2 (UniProt P00519) | 0.05 | 0.125 | 0.031 | -0.03 | -0.012 | -0.048 | 0.156 | -0.097 |  | -0.012 |  | -0.091 | 0.044 | -0.023 | -0.011 | 0.039 | 0.071 | 0.019 | -0.011 | 
ACTG1 (UniProt K7EM38) |  | -0.259 |  | -0.208 | -0.124 |  |  |  |  |  |  |  |  |  |  | -0.286 | 0.142 |  | 0.099 | 
ANXA13 isoform 2 (UniProt P27216) | -0.129 | -0.071 | 0.091 |  | -0.035 | 0.131 | -0.179 | 0.106 | 0.004 | -0.001 | -0.121 | -0.072 | -0.059 | -0.036 | -0.369 |  |  | 0.047 | 0.034 | 0.085
ANKRD40 (UniProt Q6AI12) | 0.501 |  | -0.091 | -0.118 |  | -0.066 | 0.094 | -0.075 | -0.101 | 0.012 | 0.084 | -0.164 | 0.08 | 0.095 | 0.101 | 0.04 | -0.109 | -0.188 |  | -0.089
AIF1L (UniProt Q9BQI0) |  | 0.049 | 0.009 | -0.101 | -0.086 | 0.091 | 0.153 | -0.117 | 0.13 | 0.115 | 0.083 | -0.009 | 0.073 |  | 0.164 | 0.06 | -0.401 (active) | 0.095 | 0.001 | 0.035
ALDH3A1 (UniProt P30838) |  | 0.014 |  |  | 0.035 | -0.399 | -0.618 | 0.216 | 1.2 (active) | -0.007 | -0.218 | 0.366 | -0.065 |  | -0.138 |  |  |  | 0.165 | 
ANKRD30A (UniProt Q9BXX3) |  | 0.111 | 0.087 | -0.102 | -0.08 | 0.152 | 0.262 | 0.891 | 0.072 | 0.032 | -0.148 | -0.294 |  |  | 0.017 | 0.053 | 0 | -0.009 | 1.45 (active) | -0.03
ABHD13 (UniProt Q7L211) | 0.069 | -0.016 | 0.102 | -0.107 | 0.06 |  | -0.543 (active) | 0.077 | 0.179 | -0.031 | -0.225 |  |  | 0.022 | -0.051 | 0 | 0.006 | 0.023 | -0.019 | 0.06
ABRACL (UniProt Q9P1F3) |  | -0.074 | 0.06 |  | -0.001 |  | 0.156 | 0.053 | 0.134 | 0 | -0.016 |  | 0.121 |  | 0.166 |  |  | 0.091 | -0.081 | -0.207
ALKBH7 (UniProt Q9BT30) |  |  |  | -0.031 |  | 0.072 | 0.233 | -0.2 | -0.012 | -0.016 | -0.016 | -0.045 | 0.35 |  | -0.029 | -0.115 | 0.201 | 0.333 |  | -0.108
ABI1 isoform 6 (UniProt Q8IZP0) |  | -0.219 |  | 0.248 | 0.026 |  |  |  |  |  |  |  |  |  |  | -0.212 | 0.114 |  | 0.023 | 
ADD1 isoform 4 (UniProt P35611) | 0.061 | -0.003 | -0.089 | 0.164 | 0.061 | -0.345 | -0.61 | 0.397 | 0.083 |  | -0.397 | 0.303 | -0.081 | 0.071 | 0.051 | -0.034 | 0 |  | 0.094 | 
